Measured values as given in ChEMBL document CHEMBL3988442, “University of Dundee, Small-Polar-MMV Screening Library” (2021).
Among all 48,000 compounds or so, about 13,000 (27%) showed an effect of 50% or more. Some of the results follow.

Tested on: Wolbachia pipientis
Test: Anti-Wolbachia Cell-Based Screen
Type: functional
Parameters: scale not given: in the data most compounds retested in dose-response had high values
Conditions: 5 µM

Row | Compound | Percent Effect [%]
1 | Cc1ccc2nc(CN3CCCCC3C(=O)N3CCOCC3)cn2c1 (configuration not stated) | 89.82
2 | Cc1nc(C)c(CNCc2nnc3n2CCCC3C(F)(F)F)s1 (configuration not stated) | -2.721
3 | N#Cc1ccc(OCCCN2CCc3cncnc3C2)cc1 | -6.561
4 | CCc1cnc(CN(C)C2CCN(c3sccc3C#N)C2=O)s1 (configuration not stated) | 1.692
5 | CC(=O)c1cccc(OCCCC(=O)NCC2CCCN2C)c1 (configuration not stated) | -10.21
6 | O=C(NCCc1nnc2n1CCC2)N(Cc1ccco1)C1CCCC1 | -12.78
7 | Cc1ccc(CN2CC[C@H]3C(=O)N(Cc4cccnc4)CCO[C@H]3C2)o1.O=C(O)C(F)(F)F.O=C(O)C(F)(F)F | -24.56
8 | CC(=O)N(C)C1CCN(C(=O)c2cccc3c2ccn3C)CC1 | 129.7
9 | Cc1nc(CN2CCC3(C2)CN(C(=O)c2ccc[nH]2)C3)cs1 | 122.8
10 | OCCN(Cc1cccnc1)c1cnc2ccccc2n1 | -10.33
11 | Cc1ccc(N2CCCC(NCC(=O)Nc3cc(C)no3)C2)nn1 (configuration not stated) | 8.409
12 | O=C1NCC2(CCCN(C(=O)c3ccc4c(c3)CCO4)C2)O1 (configuration not stated) | 16.66
13 | COc1cccc(-n2nnc(C(=O)N3CCCC3)c2C)c1 | -5.233
14 | O=C(c1ccc(Cl)cc1)N1CCC(N2CCOC2=O)CC1 | 107.7
15 | Cc1cc(C)n(CC2CCCN2CC(=O)N(C)Cc2cnn(C)c2)n1 (configuration not stated) | 3.257
16 | CC(C)c1noc(CCCC(=O)NCCOc2ccccc2)n1 | -1.504
17 | CCC(C#N)NC(=O)COC1CCCCC1 (configuration not stated) | 0.5871
18 | CC(C)(C)C(NC(=O)CCS(C)(=O)=O)c1ccc(F)cc1F (configuration not stated) | 7.431
19 | CCc1ccc(NC(=O)N2C[C@H]3C[C@H](C(=O)N4CCCC4)[C@@H](C2)O3)cc1 | 103.5
20 | O=C1CC(c2ncc(-c3ccc4c(c3)OCCO4)[nH]2)CN1C1CC1 (configuration not stated) | -4.884
21 | O=C(O)C(F)(F)F.O=C(c1cocn1)N1CCC2(CC1)COC(COCc1ccccn1)C2 (configuration not stated) | -10.48
22 | CC(C)(C)C(=O)N1CCCN(c2ncnc3nc(N)ccc23)CC1 | 6.072
23 | O=C(c1cc(Cl)cc(Cl)c1)N1CCN(c2nccs2)CC1 | -10.96

Row | Compound | Percent Effect [%]
24 | Cn1cccc1-c1cc(C(=O)NCCCc2csc(N)n2)[nH]n1 | -5.944
25 | CCO[C@H]1COC[C@@H]1NC(=O)c1c[nH]nc1C1CCCCC1 | -0.7852
26 | CC(=O)NCCc1ccc(C(=O)N2CCCC2c2cnn(C)c2)cc1 (configuration not stated) | 2.733
27 | CCn1cc(CN2CCCn3nc(CCC(=O)NCCO)cc3C2)cn1 | -3.785
28 | COc1cc(C)sc1C(=O)NCCC(=O)N(C)c1ccccc1 | -9.675
29 | Cc1ccccc1-c1noc(CN2CCC(c3ccn[nH]3)CC2)n1 | -44.64
30 | Cc1cc(Nc2nc(C)cs2)nc(C2CCCCN2CCO)n1 (configuration not stated) | -3.809
31 | COc1ccc(-c2n[nH]c(C)c2CC(=O)NCCN2CCOCC2)cc1 | 95.82
32 | CC(C)(C)c1cc(CN2CCOC(CN)C2)n[nH]1 (configuration not stated) | -6.517
33 | Cc1ccccc1C(C(=O)N(C)CCc1cnn(C)c1)N(C)C (configuration not stated) | -25.6
34 | CN1CCCc2sc(C(=O)NC3CC3)nc21 | -6.027
35 | CCN(CCNC(=O)c1cccnc1OCCOC)C1CC1 | 95.99
36 | CCCc1n[nH]c(C2CN(CC(=O)N(C)Cc3ccco3)CCO2)n1 (configuration not stated) | -31.39
37 | CN(C)C(=O)[C@H]1C[C@@H]2CN(C(=O)NCC3CCCCC3)C[C@H]1O2 | -9.234
38 | COCCCNC(=O)CN(C)C(C)c1nc(C(C)C)no1 (configuration not stated) | 126.4
39 | N#Cc1ccc(CN2C[C@@H](F)[C@@H](OCc3nc4cnccc4[nH]3)C2)cc1 | -2.578
40 | CCn1cc(NC(=O)C2CCN(Cc3noc(C(C)C)n3)CC2)cn1 | 3.174
41 | CC(C)N(CCNC(=O)c1[nH]nc2ccc(I)cc12)C(C)C | -4.489
42 | Cc1ccc(C(=O)N2CCC3(CC(N(C)c4ccncn4)C3)C2)cn1 (configuration not stated) | 100.9
43 | CCOCCN1CCN(CC(=O)N2CCCC2)CC1CC (configuration not stated) | 98.08
44 | Cc1ccc(C)c2c(O)cc(CN3CCC(c4nncn4C)CC3)nc12 | 4.156
45 | CCOCCCNC(=O)C1(C)CCC(=O)N1c1ccccc1F (configuration not stated) | 110.1
46 | CCOc1ccccc1CNC(=O)N(CC)C(C)c1cccnc1 (configuration not stated) | 2.92

Row | Compound | Percent Effect [%]
47 | O=C(NCC1CC1)c1cc2c(s1)CCN2c1ncccn1 | 107.3
48 | CCc1c(C(=O)Nc2ccc(F)c(C(=O)NC)c2)cnn1CC(C)C | 115.2
49 | CCOc1ccc(CNCCCn2ccnc2)cc1Br | 7.125
50 | CC(C)OCCC(=O)Nc1cc(C(=O)N(C)C(C)C)ccc1Cl | -18.48
51 | COCCc1noc(CN2CCCc3cccc(OC)c32)n1 | 0.4274
52 | COCc1noc(-c2ccc(N3CCC[C@H]3CO)nc2)n1 | 11.1
53 | O=C(Cc1ccc(F)cc1)NCCNCc1cccc(O)c1 | 75.28
54 | Cn1nc(C2CCCC2)c(-c2ccc3c(c2)OCO3)c1N | -8.229
55 | CCc1ncncc1C(=O)NCCN1CCC(C)CC1 | 6.983
56 | Cc1cc(=O)[nH]c(NCCNC(=O)CN2CCCCCC2)n1 | 0.3352
57 | Cn1cnnc1CC1CCN(Cc2nn(C)c3cccc(Cl)c23)CC1 | -2.14
58 | Cn1ncc2c1C(COCC1CC1)CN(C(=O)Cc1ccsc1)C2 (configuration not stated) | 0.3372
59 | O=C(CN1CCC2(CCCCC2)C1)NCC(F)(F)F | -17.09
60 | COc1cccc(F)c1C(C)NC(=O)NCCc1ccc(C)nc1 (configuration not stated) | 1.538
61 | COC(=O)CCC(=O)N1CCc2[nH]nc(-c3ccc4c(c3)OCO4)c2C1 | 6.027
62 | O=C(Cc1cccs1)N1CCCCC1c1ccn2ccnc2n1 (configuration not stated) | 83.71
63 | Cc1cnc(N2CCCC(c3ccccc3)C2)nc1-c1ncnn1C (configuration not stated) | -17.16
64 | CN1CCC(CNC(=O)c2cccc(C(F)(F)F)c2)c2ccccc21 (configuration not stated) | -15.52
65 | Cc1cnn(CCCNC(=O)C2CCCCN2Cc2cccnc2)c1 (configuration not stated) | 8.943
66 | CCC(=O)c1ccc(OCC(=O)NC(C)Cc2cc(C)n[nH]2)cc1 (configuration not stated) | -9.204
67 | CN(C)CCN1CCN(C)C2(CCN(c3nccs3)CC2)C1=O | -6.968
68 | COc1cccc(CN(C)CCCn2cnc3c(N)ncnc32)c1 | 85.72
69 | O=C(COc1ccccc1F)NCCC(O)c1ccco1 (configuration not stated) | -8.311

Row | Compound | Percent Effect [%]
70 | COc1cc2c(nn1)CCN(CC(O)COc1ccc(C#N)cc1)C2 (configuration not stated) | -7.756
71 | O=c1c2ccccc2nc2n1CCN(Cc1cccs1)CC2 | -4.199
72 | CCOCC(O)CN1CCN(C(=O)c2cccc(F)c2)CC1 (configuration not stated) | 0.952
73 | Cc1nn(C)c(C)c1NC(=O)CN1CCCC1c1noc(C2CC2)n1 (configuration not stated) | -4.679
74 | CC1COCCN1Cc1nc(-c2cccc(C(F)(F)F)c2)no1 (configuration not stated) | 102.5
75 | CCCc1noc(CN2CCCC2c2c(C)nn(C)c2OC)n1 (configuration not stated) | -3.307
76 | c1cncc(CCc2nc(C3CC3)nn2-c2ccc3c(c2)OCCO3)c1 | -5.22
77 | OCCN1CCN(CC2(O)CCCCC2)CC1 | -8.643
78 | CCC(C)n1cnc(S(=O)(=O)N(Cc2cccnc2)C(C)C)c1 (configuration not stated) | 3.048
79 | COCCOc1ncccc1C(=O)N1CCCC1Cn1cc(C)cn1 (configuration not stated) | 71.82
80 | c1cc(CN2CCC(c3ccncc3)CC2)cc(Cn2cccn2)c1 | -4.875
81 | O=C1Nc2ccccc2CN(CC2CCCC2)C12CCNC2 (configuration not stated) | 101.1
82 | COc1c(CNCc2cccc(Cn3ccnc3C)c2)c(C)nn1C.Cl | 162.7
83 | COCCN(C)CCN1CC2(CCN(C3CCCNC3)CC2)OC1=O (configuration not stated) | -6.573
84 | CC(C)c1cc(C(=O)N2CCC3(CCc4ccccc4C(=O)N3)C2)on1 (configuration not stated) | 142.6
85 | CC(Nc1cccc(CN2CCOC2=O)c1)C(=O)Nc1ccccc1F (configuration not stated) | -4.647
86 | CNC(=O)CS(=O)(=O)C1CCN(S(=O)(=O)c2c(F)cccc2F)CC1 | 3.089
87 | Cc1ccc(F)c2c1N(C(=O)c1ccc(S(C)(=O)=O)cc1)CCC2 | 11.45
88 | Cc1cccc(C2(CNC(=O)C(C)S(C)(=O)=O)CCCC2)c1 (configuration not stated) | 0.1525
89 | CCCn1cnnc1CNC1CCCC1 | -7.935
90 | Cc1nc2c(c(N3CCN(Cc4ccco4)CC3)n1)CCNCC2 | 3.397
91 | CC(C)CNC(=O)CN(Cc1ccc(F)cc1)S(C)(=O)=O | 96.65
92 | CNC(=O)NC(=O)CNC(CC(F)(F)F)c1ccc(F)cc1 (configuration not stated) | 13.05

Row | Compound | Percent Effect [%]
93 | O=C(NCCN1CCNCC1)c1c(O)c2ccccc2[nH]c1=O | 23.98
94 | CCOCCCC(=O)N1CCCC1c1nc(-c2ccccc2F)c[nH]1 (configuration not stated) | -5.002
95 | NC(=O)c1cccc(OCCC(=O)NC2CCc3c(F)cccc32)c1 (configuration not stated) | 3.003
96 | COc1cccc(Nc2nc(C3CCCNC3)c3ccccn23)c1.Cl (configuration not stated) | 104.7
97 | CCc1noc(CN(C)C2CCN(c3sccc3C#N)C2=O)n1 (configuration not stated) | 0.9243
98 | COc1ccc(CN2CCCC(n3cccn3)C2)c(Cl)c1OC (configuration not stated) | 1.14
99 | Cc1n[nH]c(C)c1CC(=O)N1CCC2(CC1)CN(C)CCN2C | -2.947
100 | NC(=O)c1ccc(N2CCN(Cc3cccc4nsnc34)CC2)nc1 | -18.45
101 | CCNC(=O)NCc1nn(CCN2CCCC2)c(=O)c2ccccc12 | 106.7
102 | Cc1ccc(C(=O)N2CCOC(c3nc(-c4ncccn4)no3)C2)cc1 (configuration not stated) | 94.58
103 | CNS(=O)(=O)c1ccc(CNC(=O)c2ccccn2)cc1 | 0.2857
104 | CSc1cccc(CN2CCC(CCC(=O)Nc3ccccc3)CC2)c1 | 5.512
105 | Cc1ccc(F)cc1S(=O)(=O)Nc1cnc(N2CCCC2)nc1 | 3.743
106 | COCc1cc(O)nc(C2CCCN(Cc3cc(OC)ccc3F)C2)n1 (configuration not stated) | -12.81
107 | CN(Cc1ccc(Cl)s1)C(=O)CN(C)C1CCCc2ccccc21 (configuration not stated) | -6.291
108 | CCN(C)CC(C)Cn1cnc(-c2ccccc2)c1C (configuration not stated) | 25.31
109 | CCN(c1cc(C)cc(C)c1)S(=O)(=O)c1cc(C(=O)O)cs1 | 116.9
110 | COCC1CN(CCOc2ccc(Cl)cc2)Cc2c1cnn2C.O=C(O)C(F)(F)F.O=C(O)C(F)(F)F (configuration not stated) | 128.1
111 | CCOC(=O)N1CCN(C(=O)c2ccc3ccn(C)c3c2)CC1 | 0.8286
112 | COc1c(C)cnc(CN2CCC(N(C)C(=O)C3CC3)CC2)c1C | 110.7
